Reference: PubChem BioAssay (Tox21)
Inconclusive results are not listed. Activity calls are given as the source filed them. Unless noted, calls come from the whole dose curve; as a rule, active = well fitted curve in the direction sought with a large enough effect in the repeat runs; inconclusive = weak or mixed curves; inactive = no such curve, though single readings can be large; an effect the other way counts as inactive or inconclusive.

Key:
[1] = A CellTox Green Cytotoxicity Assay to monitor cytotoxicity in HEK293 cells - 32 hour (AID 1224881); note: nearly all actives have a fitted effect of over 40% in size; note: potency is the fitted concentration of half-maximal effect
In short: (§1)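 Cells (HEK293, 600/well) and dye reagent are dispensed together. After 5 h at 37 C, 23 nL compound is pinned in. Plates stay at 37 C for 40 h with fluorescence read at 0h, 8h, 16h, 24h, 32h and 40h.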

[2] = A CellTox Green Cytotoxicity Assay to monitor cytotoxicity in HepG2 cells - 32 hour (AID 1224883); note: nearly all actives have a fitted effect of over 50% in size; note: potency is the fitted concentration of half-maximal effect
In short: (§2)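 Cells and non-lytic dye reagent are dispensed together (600 HepG2 cells/well) and incubated 5 h before DMSO compound transfer. Kinetic fluorescence is then recorded in the same wells during 40 h at 37 C.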

[3] = A CellTox Green Cytotoxicity Assay to monitor cytotoxicity in HEK293 cells - 8 hour (AID 1224884); note: nearly all actives have a fitted effect of over 35% in size; note: potency is the fitted concentration of half-maximal effect
In short: as §1

[4] = qHTS RealTime-Glo MT Cell Viability Assay in HEK293 cells - 24 hour (AID 1224886); note: nearly all actives have a fitted effect of over 50% in size; note: potency is the fitted concentration of half-maximal effect
In short: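 Luminescence generated by NanoLuc from substrate produced by living HEK293 cells served as the viability signal. Each value reflects the reading at its stated time point during continuous 40 h compound exposure at 37 C.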

[5] = qHTS RealTime-Glo MT Cell Viability Assay in HEK293 cells - 8 hour (AID 1224887); note: nearly all actives have a fitted effect of over 50% in size; note: potency is the fitted concentration of half-maximal effect
In short: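 Real-time viability in HEK293: signal arises when living cells convert a prosubstrate for NanoLuc in the medium, so luminescence tracks viable cell number. Compound (23 nL, DMSO) added 5 h post-seeding; kinetic reads at 0–40 h, 37 C.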

[6] = A CellTox Green Cytotoxicity Assay to monitor cytotoxicity in HEK293 cells - 16 hour (AID 1224888); note: nearly all actives have a fitted effect of over 35% in size; note: potency is the fitted concentration of half-maximal effect
In short: as §1

[7] = qHTS RealTime-Glo MT Cell Viability Assay in HepG2 cells - 0 hour (AID 1224889); note: nearly all actives have a fitted effect of over 50% in size
In short: (§3)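 Tox21 10K library screened in qHTS format on HepG2 cells carrying RealTime-Glo reagents. Compounds were added after a 5 h preincubation, and the luminescent signal from continuous culture was measured repeatedly during 40 h treatment.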

[8] = A CellTox Green Cytotoxicity Assay to monitor cytotoxicity in HepG2 cells - 8 hour (AID 1224890); note: nearly all actives have a fitted effect of over 45% in size; note: potency is the fitted concentration of half-maximal effect
In short: as §2

[9] = qHTS assay to identify small molecule antagonists of the estrogen receptor alpha (ER-alpha) signaling pathway using the BG1 cell line in the presence of 0.1 nM 17-beta-estradiol - cell viability counter screen (AID 1259241); note: nearly all actives have a fitted effect of over 40% in size; note: potency is the fitted concentration of half-maximal effect
In short: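 Viability in VM7Luc4E2 cells after 22 hr compound exposure under 0.1 nM 17beta-estradiol stimulation, by CellTiter-Fluor.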

[10] = target: Estrogen receptor (Homo sapiens) (UniProt P03372); experiment: qHTS assay to identify small molecule antagonists of the estrogen receptor alpha (ER-alpha) signaling pathway using the BG1 cell line in the presence of 0.1 nM 17-beta-estradiol (AID 1259244); note: nearly all actives have a fitted effect of over 50% in size; note: potency is the fitted concentration of half-maximal effect
Sequence of Estrogen receptor (Homo sapiens) (P03372 whole entry, looked up): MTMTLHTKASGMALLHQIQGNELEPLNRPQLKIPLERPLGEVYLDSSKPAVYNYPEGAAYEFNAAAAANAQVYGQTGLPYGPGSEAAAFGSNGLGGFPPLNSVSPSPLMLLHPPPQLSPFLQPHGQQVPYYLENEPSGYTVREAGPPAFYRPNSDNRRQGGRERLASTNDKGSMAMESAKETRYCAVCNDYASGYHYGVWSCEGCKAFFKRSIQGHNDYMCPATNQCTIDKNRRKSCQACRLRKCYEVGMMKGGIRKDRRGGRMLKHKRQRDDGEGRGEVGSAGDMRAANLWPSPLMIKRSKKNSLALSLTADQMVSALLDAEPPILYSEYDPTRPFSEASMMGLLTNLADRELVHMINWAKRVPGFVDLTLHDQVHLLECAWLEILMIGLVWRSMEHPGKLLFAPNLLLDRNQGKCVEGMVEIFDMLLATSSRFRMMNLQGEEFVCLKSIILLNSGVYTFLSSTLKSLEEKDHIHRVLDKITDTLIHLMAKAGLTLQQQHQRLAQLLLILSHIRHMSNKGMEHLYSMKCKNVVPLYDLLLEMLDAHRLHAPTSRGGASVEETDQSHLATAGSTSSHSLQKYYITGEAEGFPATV
In short: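 Antagonist mode: compounds in DMSO are pinned onto VM7Luc4E2 reporter cells, 0.1 nM final 17beta-estradiol is added, and after 22 h at 37C luciferase luminescence is measured with ONE-Glo.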

[11] = qHTS assay to identify small molecule HDAC inhibitors (AID 1259364); note: potency is the fitted concentration of half-maximal effect;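 note: wild-type HCT-116 cells with endogenous class I/II HDAC activity; nearly all actives have a fitted effect of over 45% in size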
In short: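 Cells (HCT-116, wild type) are seeded at 1,500 per well, incubated overnight, treated with compound in DMSO for 2 hr, then developed with HDAC-Glo I/II reagent for 30 min at room temperature.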

[12] = qHTS assay to identify small molecule HDAC inhibitors - cell viability counter screen (AID 1259365); note: nearly all actives have a fitted effect of over 50% in size; note: potency is the fitted concentration of half-maximal effect
In short: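 Cytotoxicity was gauged in wild-type HCT-116 cells after a brief 2hr treatment with DMSO-dissolved compounds at 37C and 5% CO2, using CellTiter-Glo luminescence developed for 30min at room temperature.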

[13] = qHTS assay to identify small molecule agonists of the sonic hedgehog signaling (Shh) pathway - cell viability counter screen (AID 1259366); note: nearly all actives have a fitted effect of over 50% in size; note: potency is the fitted concentration of half-maximal effect
In short: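 Stable Gli1-Luc NIH/3T3 clone, 2,000 cells/well. Compound exposure 24hr at 37C. Read-out: CellTiter-Fluor fluorescence.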

[14] = qHTS assay to identify small molecule antagonists of the sonic hedgehog signaling (Shh) pathway - cell viability counter screen (AID 1259367); note: nearly all actives have a fitted effect of over 55% in size; note: potency is the fitted concentration of half-maximal effect
In short: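 Conditioned medium drove Shh signaling in 3T3 Gli1-Luc cells exposed to compounds at 37C and 5% CO2. Viability was determined from CellTiter-Fluor fluorescence, with reagent incubated 1 hr after 23 hr of treatment.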

[15] = qHTS assay to identify small molecule agonists of the sonic hedgehog signaling (Shh) pathway (AID 1259368; calls by dose curve;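 note: NIH/3T3-derived 3T3Gli1-Luc cells carrying a stable Gli1-driven firefly luciferase reporter; series mostly up to about 92 µM; nearly all actives have a fitted effect of over 15% in size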)
In short: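 Cells of a mouse NIH/3T3 clone stably expressing luciferase under the Gli1 transcriptional response element are exposed to test chemicals for 24 hr at 37 C. Pathway activation is detected as a rise in luminescence.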

[16] = qHTS RealTime-Glo MT Cell Viability Assay in HepG2 cells - 16 hour (AID 1224885); note: nearly all actives have a fitted effect of over 50% in size; note: potency is the fitted concentration of half-maximal effect
In short: as §3

[17] = qHTS assay to identify small molecule antagonists of the androgen receptor (AR) signaling pathway using the MDA cell line in the presence of 0.5 nM R1881 - cell viability counter screen (AID 1259242); note: nearly all actives have a fitted effect of over 45% in size; note: potency is the fitted concentration of half-maximal effect
In short: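 Steps: plate MDA-kb2 cells, rest 5 hr at 37C without CO2; pin in compounds in DMSO; add R1881 to 0.5 nM final; incubate 16 hr; add CellTiter-Fluor, 30 min; read fluorescence.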

[18] = target: Androgen receptor (Homo sapiens) (UniProt P10275); experiment: qHTS assay to identify small molecule antagonists of the androgen receptor (AR) signaling pathway using the MDA cell line in the presence of 0.5 nM R1881 (AID 1259243)
Sequence of Androgen receptor (Homo sapiens) (P10275 whole entry, looked up): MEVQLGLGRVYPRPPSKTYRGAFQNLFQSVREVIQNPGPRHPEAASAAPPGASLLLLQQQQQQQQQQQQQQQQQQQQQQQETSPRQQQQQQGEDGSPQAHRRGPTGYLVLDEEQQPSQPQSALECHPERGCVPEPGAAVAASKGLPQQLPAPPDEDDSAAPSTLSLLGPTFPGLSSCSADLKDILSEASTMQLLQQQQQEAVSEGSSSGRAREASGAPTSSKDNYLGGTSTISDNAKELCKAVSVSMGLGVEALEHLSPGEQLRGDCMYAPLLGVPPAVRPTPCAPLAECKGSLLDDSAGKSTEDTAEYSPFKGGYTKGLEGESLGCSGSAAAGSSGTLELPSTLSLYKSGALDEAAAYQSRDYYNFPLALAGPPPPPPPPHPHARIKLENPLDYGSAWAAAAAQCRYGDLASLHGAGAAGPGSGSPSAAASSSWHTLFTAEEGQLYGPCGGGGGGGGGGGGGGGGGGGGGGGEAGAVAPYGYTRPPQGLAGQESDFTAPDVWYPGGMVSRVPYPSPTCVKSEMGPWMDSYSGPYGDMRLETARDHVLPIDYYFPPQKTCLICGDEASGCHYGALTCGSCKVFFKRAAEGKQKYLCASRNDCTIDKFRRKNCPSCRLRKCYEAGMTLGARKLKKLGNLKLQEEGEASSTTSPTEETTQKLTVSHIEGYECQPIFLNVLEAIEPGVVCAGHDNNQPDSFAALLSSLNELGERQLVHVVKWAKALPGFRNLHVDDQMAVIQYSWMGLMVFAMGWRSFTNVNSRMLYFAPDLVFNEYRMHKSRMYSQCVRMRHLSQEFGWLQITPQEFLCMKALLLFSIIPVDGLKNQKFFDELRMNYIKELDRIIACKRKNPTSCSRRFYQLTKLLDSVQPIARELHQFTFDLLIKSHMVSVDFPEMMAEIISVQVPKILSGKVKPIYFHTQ
In short: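 Stably transfected MDA-kb2 cells express luciferase from an MMTV promoter bearing both AR and GR response elements. Compounds plus 0.5 nM R1881 (final) were incubated 16 hr at 37C without CO2, then luminescence measured.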

Measured: Potency

CCCCN(CCCC)C(=S)[S-].CCCCN(CCCC)C(=S)[S-].[Zn+2]
active: [1] 19.5 µM | [2] 21.9 µM | [4] 11 µM | [5] 15.5 µM | [9] 17.2 µM | [10] 13.7 µM | [13] 5.44 µM | [14] 6.85 µM
inactive: [3] | [6] | [7] | [8] | [11] | [12] | [15]

N#Cc1ccccc1Cl
inactive: [1] | [2] | [3] | [16] | [4] | [5] | [6] | [7] | [8] | [9] | [17] | [11] | [12] | [14] | [15]

CCN(CC)C(=S)[S-].CCN(CC)C(=S)[S-].[Zn+2]
active: [1] 15.4 µM | [2] 9.69 µM | [16] 13.7 µM | [4] 4.86 µM | [9] 1.92 µM | [10] 1.08 µM | [11] 34.1 µM | [13] 1.21 µM | [14] 1.08 µM
inactive: [3] | [6] | [7] | [8] | [17] | [12] | [15]

CCN
inactive: [1] | [2] | [3] | [16] | [4] | [5] | [6] | [7] | [8] | [9] | [17] | [11] | [12] | [13] | [14] | [15]

CSCCCN=C=S
inactive: [1] | [3] | [5] | [6] | [7] | [8] | [9] | [17] | [11] | [13] | [14] | [15]

O=C1c2ccccc2C(=O)C1C(=O)C(c1ccccc1)c1ccc(Cl)cc1 (centres undefined)
inactive: [1] | [16] | [4] | [5] | [17] | [11] | [13] | [14]
active: [2] 54.9 µM | [8] 49 µM | [18] 21.7 µM | [10] 27.3 µM

CCCCCCCCCCCCCC[P+](CCCCCC)(CCCCCC)CCCCCC (tested in a mixture with another compound)
inactive: [7] | [11] | [15]
active: [1] 13.8 µM | [2] 24.6 µM | [3] 24.6 µM | [16] 49 µM | [4] 6.92 µM | [5] 13.8 µM | [6] 17.4 µM | [8] 43.7 µM | [17] 19.3 µM | [10] 3.86 µM | [12] 68.6 µM | [13] 13.7 µM | [14] 48.6 µM

CC(C)OS(C)(=O)=O
inactive: [1] | [2] | [3] | [16] | [4] | [5] | [6] | [7] | [8] | [9] | [17] | [10] | [11] | [12] | [13] | [14] | [15]
